For 47 molecules, inhibition results are on record in PubChem BioAssay AID743397 (Broad Institute, 2014).

SMILES strings stand for the structures. Among all 340,000 compounds or so, about 330 (0.097%) were called active.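 The calls were made as follows: active = mean replicate inhibition of at least 30% and at least 1% of replicates passing that level; inconclusive = only one of the two criteria is met; inactive = neither criterion is met.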 The sample as a whole holds a higher share of actives than the screen did.

The subject of this assay is Voltage-dependent L-type calcium channel subunit alpha-1D (CaV1.3) ICDI/IQ interaction. In words: Disruptors of the CACNA1D IQ motif to Ca2+-dependent inactivation inhibitor domain association, primary screening, Förster resonance energy transfer in intact living cells, one concentration (AID 743397).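 Also: 0% = median of the neutral control wells.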 As to conditions: HEK cells, CFP/YFP FRET ICDI-IQ, plate reader, 10 min; at 12.3 µM; stronger effect = higher value; percent FRET-ratio fall versus neutral wells.
For `COC(=O)c1ccc2ccccc2c1OC1OC(CO)C(O)C(O)C1NC(C)=O` (configuration not stated), the inhibition is -1.34% (inactive). The same measure for `C[C@H]1[C@H](c2ccccc2)Oc2cc(Br)ccc2S(=O)(=O)N1Cc1cccc(F)c1`: -4.74% (inactive); for `Cn1c(=O)[nH]c(=O)c2c1nc(N1CCN(CCO)CC1)n2CCSc1nc2ccccc2s1`: -4.96% (inactive).

In the case of `COc1cccc(CC(=O)N2CCN(C(=O)C(=O)c3cccc(C(F)(F)F)c3)CC2)c1`, the inhibition is -9.3% (inactive). As for `COc1ccc(CNS(=O)(=O)c2cc(Br)ccc2Br)cc1`, the figure is -5.62% (inactive). The same measure for `COc1cncc(-c2cnc3sc(NCCc4ccccn4)nn23)c1`: -4.67% (inactive).

For `O=C(C(=O)N1CCC(CNC(=O)c2cccnc2Cl)CC1)c1cccs1`, the inhibition is -10.2% (inactive). The same measure for `CCOC(=O)c1oc2c(CN3CCN(C)CC3)c(O)ccc2c(=O)c1-c1ccc(Br)cc1`: -4.95% (inactive).

For the molecule `COC(=O)C1=C(C)N(Cc2ccccc2C(F)(F)F)C(=NCC2CC2)NC1c1cccc(Cl)c1` (configuration not stated), the inhibition was -11.5% (inactive). As for `Cc1cccc(/C(N)=N/OC(=O)c2ccccc2Cl)c1`, the figure is 1.19% (inactive); as for `CCOC(=O)Cn1c2c(n(-c3ccc(F)cc3)c1=O)C=C(c1ccccc1)[C@@H](C)C(C(=O)N(C)C1CCCCC1)=C2`, -5.25% (inactive); as for `CC(=O)N1C[C@@H](CO)[C@@H](N(C)C(=O)C(C)(C)C)C[C@H]1c1ccccc1Br`, -3.95% (inactive).

Consider `Cc1ccc2nc(-c3ccc(CN4CCC(n5cc(-c6ccccc6)[nH]c5=O)CC4)cc3)c(-c3ccccc3)nc2c1`, for which the inhibition was -15.6% (inactive). For `COc1ccccc1-c1ccc([C@@H]2C[C@H]3[C@H](CON3C)CN2S(=O)(=O)c2cc(Cl)cc(Cl)c2)cc1`, the inhibition was -4.02% (inactive). As for `O=C(NN=Cc1ccco1)C(=O)Nc1ccc(Cl)c([N+](=O)[O-])c1`, the figure is -13% (inactive); as for `COc1ccc(C2C(C#N)=C(N)N(c3ncn[nH]3)C3=C2C(=O)CCC3)cc1` (configuration not stated), -4.27% (inactive). For the molecule `CCCCCCCCN1C(=O)[C@@H](CC(=O)N2CCN(C(=O)OCC)CC2)C[C@@]2(C(=O)OC)C1=C[C@H](C1CCCC1)O[C@@H]2C`, the inhibition was -9.25% (inactive). `O=S(=O)(c1cccs1)N1CCCc2nc(-c3ccc(Br)cc3)ccc21`: the inhibition is -8.65% (inactive).

Consider `CNC(=S)NNC(=O)c1ccc(N(C)C)cc1`, for which the inhibition is -4.61% (inactive). As for `O=C(C(=O)N1CCC(CNS(=O)(=O)Cc2ccccc2)CC1)c1cc2ccccc2o1`, the figure is -8.57% (inactive). Regarding `COc1ccc(CCn2c(=N)c(C(=O)NCC3CCCO3)cc3c(=O)n4cccc(C)c4nc32)cc1OC` (configuration not stated), the inhibition was -7.32% (inactive). Regarding `CCc1cccc(OC2OC(CO)C(O)C(O)C2NC(C)=O)c1` (configuration not stated), the inhibition was 107% (active). Take `COC(=O)[C@]1(Cc2ccccc2)NC=C(C(=O)c2ccccc2)[C@@H]1c1cccc(OC)c1`: the inhibition was -4.9% (inactive).

`Cc1cc(OC(=O)c2ccccc2Cl)ccc1N1C(=O)CCC1=O`: the inhibition was 66.2% (active).

For `COc1ccc(SSc2ccc(OC)cc2C(=O)O)c(C(=O)O)c1`, the inhibition was -2.9% (inactive). As for `Cc1ccccc1C(=O)N[C@H](C(=O)N1CCC[C@H]1C(=O)NCc1ccccc1)C(C)C`, the figure is -3.3% (inactive); as for `COc1ccc(S(=O)(=O)Nc2ccc3c(c2)C(=O)N([C@H](C)CO)C[C@H](C)[C@@H](CN(C)C)OCCCC[C@H](C)O3)cc1`, -5.26% (inactive); as for `O=C(NCc1ccccc1)[C@@H]1CCCN1C(=O)[C@@H](NS(=O)(=O)c1ccc(F)cc1F)C1CCCCC1`, -2.67% (inactive). As to `O=C(NCc1ccccc1)[C@@H]1CCCN1C(=O)[C@H]1CCCN1C(=O)c1cccc(Cl)c1`, the inhibition was -3.24% (inactive). As for `CCOC(=O)c1oc2c(CN3CCN(CCO)CC3)c(O)c(CC)cc2c(=O)c1-c1nc2ccccc2s1`, the figure is 37% (active). For `N#Cc1ccc(OCCCN2CCC(C(O)(c3ccccc3)c3ccccc3)CC2)c(F)c1`, the inhibition was -9.35% (inactive). As for `N#Cc1cccc(C(=O)NCC2CCN(C(=O)C(=O)c3cc4ccccc4o3)CC2)c1`, the inhibition is -8.07% (inactive).

As to `CC[C@H](NC(=O)[C@H](Cc1ccccc1)NC(=O)[C@H]1O[C@@H](n2cnc3c(=O)[nH]c(N)nc32)[C@H](O)[C@@H]1O)c1ccccc1`, the inhibition is -7.74% (inactive). Regarding `Cc1noc(C)c1NC(=O)Nc1ccc2c(c1)C(=O)N([C@H](C)CO)C[C@H](C)[C@H](CN(C)Cc1ccncc1)OCCCC[C@@H](C)O2`, the inhibition was -5.78% (inactive). As for `N#Cc1c(N)sc2c1CCN(C(=O)OCc1ccccc1)C2`, the figure is -7.05% (inactive); as for `COC(=O)C1=C(C)N(Cc2ccc(C(F)(F)F)cc2)C(=NCc2ccccc2)NC1c1ccccc1C(F)(F)F` (configuration not stated), -9.62% (inactive). Turning to `C=CCN=C1NC(c2cccc(C(F)(F)F)c2)C(C(=O)OC)=C(C)N1C` (configuration not stated), the inhibition is -4.33% (inactive).

Take `COc1ccccc1C(=O)N1O[C@]23C=C[C@]14C[C@@H](O)CC[C@]4(C)C2CC[C@]1(C)[C@@H]([C@H](C)/C=C/[C@H](C)C(C)C)CC[C@H]13` (some centres not stated): the inhibition is -9.42% (inactive). As for `COC(=O)Cc1nnn2c1[C@H](C)[C@H](c1ccccc1Br)OCC2`, the figure is -6.7% (inactive).

Take `O=C(NCc1ccccc1)[C@H]1CCCN1C(=O)[C@H]1CCCN1C(=O)c1cc(F)cc(F)c1`: the inhibition was -8.46% (inactive). The same measure for `O=C(Nc1c(Cl)c(C2CC2)nn1-c1ccccc1)C(Cl)(Cl)Cl`: -4.55% (inactive); for `NC(=O)c1ncn([C@@H]2O[C@H](C(=O)O)[C@@H](O)[C@H]2O)n1`: -4.52% (inactive); for `CCCCCCCCCOC1OC(CO)C(O)C(O)C1NC(C)=O` (configuration not stated): -5.79% (inactive). The same measure for `CCOC(=O)CNC(=O)N(C)[C@H]1C[C@H]2c3[nH]c4c(-c5ccc6c(c5)OCO6)cccc4c3CCN2C(=O)[C@H]1[C@H](C)O`: -2.88% (inactive); for `C=CCN=C1NC(c2ccccc2)C(C(=O)OC)=C(C)N1Cc1ccc(C(F)(F)F)cc1` (configuration not stated): -6.18% (inactive); for `O=S1(=O)c2ccc(Br)cc2-n2nncc2CN1Cc1cccc(Cl)c1`: -9.71% (inactive).

Turning to `Nc1[nH]c(C(=O)c2ccccc2)c(-c2ccc(Cl)cc2Cl)c1C(=O)c1ccccc1`, the inhibition is -17.7% (inactive).
